Drawing on the supplement of paper PMC10127200, this text covers Euclidean distance for 35 compounds.

The structures appear in SMILES notation. Counter-ions that a name gives are not always drawn.

This assay has as its system FB. Description: Euclidean distance of Cell Painting phenotypic profile (signed KS, 77 features) to DMSO centroid (dimensionless distance); higher = stronger phenotypic change vs DMSO (phenoactivity). Conditions: 48 h; 5 or 10 uM (library dependent). In outline: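 Harmony extracted 77 features from 20X confocal images (9 fields/well) of stained cells, scoring each as a signed Kolmogorov-Smirnov statistic against same-plate vehicle wells. The cells, five cancer lines and a healthy fibroblast line, had received library compounds for 48 h at 10 or 5 uM depending on library, with 0.1% DMSO final. Phenoactivity is the Euclidean distance from each plate-position-corrected, correlation-weighted, top-dose replicate-averaged profile to the median vehicle profile.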
Take `CN1c2ccccc2C(NCCCCCCC(=O)O)c2ccc(Cl)cc2S1(=O)=O` (stereo not given) [Tianeptine sodium]: the Euclidean distance turned out to be 1.05.
Take `CC(C)=CCOc1c2occc2cc2ccc(=O)oc12` [Imperatorin]: the Euclidean distance was 0.939.
As for `Cc1cccc(C)c1NC1=NCCCS1` [Xylazine], the figure is 0.632.
With `CC(C)NCC(O)c1ccccc1Cl` (stereo not given) [Clorprenaline HCl] the figure was 1.22; with `CCC1(c2cccc(O)c2)CCCCN(C)C1` (stereo not given) [Meptazinol HCl], 0.726.
As for `C[C@@H]1CC[C@@]2(OC1)O[C@H]1C[C@H]3[C@@H]4CC=C5C[C@@H](O[C@@H]6O[C@H](CO)[C@@H](O[C@@H]7O[C@@H](C)[C@H](O)[C@@H](O)[C@H]7O)[C@H](O)[C@H]6O[C@@H]6O[C@@H](C)[C@H](O)[C@@H](O)[C@H]6O)CC[C@]5(C)[C@H]4CC[C@]3(C)[C@H]1[C@@H]2C` [Dioscin], the figure is 1.29; as for `COc1ccc(OC)c(C(O)C(C)N)c1` (stereo not given) [Methoxamine HCl], 1.08; as for `C#C[C@]1(OC(=O)CCCCCC)CC[C@H]2[C@@H]3CCC4=CC(=O)CC[C@@H]4[C@H]3CC[C@@]21C` [Norethisterone Enanthate], 1.34.
`O=C1CCC[C@@H]2[C@H]3CCCN4CCC[C@@H](CN12)[C@@H]34` [(+)-Matrine] had an Euclidean distance of 1.03.
`O=C(NCC1CCOCC1)c1cnc(Nc2ccc(Cl)cc2Cl)nc1C(F)(F)F`: the Euclidean distance was found to be 3.43.
Regarding `CN1C[C@H](C(=O)N[C@]2(C)O[C@@]3(O)[C@@H]4CCCN4C(=O)[C@H](Cc4ccccc4)N3C2=O)C[C@@H]2c3cccc4[nH]cc(c34)C[C@H]21` [Dihydroergotamine Mesylate], the Euclidean distance worked out at 1.05.
With `C=C1[C@@H](C)[C@H]2[C@H](Cc3ccccc3)NC(=O)[C@]23[C@H](OC(C)=O)/C=C/[C@@](C)(O)C(=O)[C@@H](C)C/C=C/[C@H]3[C@@H]1O` [Cytochalasin D] the figure was 4.07; with `CCC12C=CCN3CC[C@@]4(c5ccc(OC)cc5N(C)[C@H]4[C@@](O)(C(=O)OC)[C@@H]1OC(C)=O)[C@@H]32` (stereo not given in full) [Vindoline], 0.943; with `NCC(O)c1ccc(O)cc1` (stereo not given) [(+.-)-Octopamine HCl], 0.934.
With `COC(=O)[C@@H](N)CCCNC(=N)N[N+](=O)[O-]` the figure was 1.29; with `CC[C@@]1(O)C[C@H](O[C@H]2C[C@H](N(C)C)[C@H](O)[C@H](C)O2)c2c(cc3c(c2O)C(=O)c2c(O)cccc2C3=O)[C@H]1C(=O)OC` [Aclacinomycin], 3.61.
With `CCC(COC(=O)c1cc(OC)c(OC)c(OC)c1)(c1ccccc1)N(C)C` (stereo not given) [Trimebutine] the figure was 0.704; with `CC(C)OC(=O)[C@H](C)N[P@](=O)(CO[C@H](C)Cn1cnc2c(N)ncnc21)Oc1ccccc1` [Tenofovir Alafenamide (GS-7340)], 1.85; with `Cl[TeH]1(Cl)(Cl)OCCO1.N`, 1.31.
`N.N.[Cl][Pt][Cl]` [Cisplatin] yielded an Euclidean distance of 0.888.
Compound `CC(=O)O[C@H]1C[C@@H]2CC[C@@H]3[C@H](CC[C@@]4(C)[C@H]3C[C@H]([N+]3(C)CCCCC3)[C@@H]4OC(C)=O)[C@@]2(C)C[C@@H]1[N+]1(C)CCCCC1` [Pancuronium dibromide] gave an Euclidean distance of 0.954.
With `CC[N+](C)(CC)CCOC(=O)C(O)(c1ccccc1)c1ccccc1` [Methylbenactyzine Bromide] the figure was 0.967; with `COc1ccc2[nH]cc(CCN)c2c1` [5-Methoxytryptamine], 1.38.
With `O=C(C[S+]([O-])C(c1ccccc1)c1ccccc1)NO` (stereo not given) [Adrafinil] the figure was 0.942; with `CC(C)(C)c1cc(C=C(C#N)C#N)cc(Br)c1O`, 1.1.
As to `CC(C)(O)C(Cl)(Cl)Cl` [Chlorobutanol], the Euclidean distance was found to be 0.61.
The compound `CCOC(=O)c1cncn1[C@H](C)c1ccccc1` [Etomidate] gave an Euclidean distance of 2.6.
`CC1(C)C(C=C(Cl)Cl)C1C(=O)OCc1cccc(Oc2ccccc2)c1` (stereo not given) [Permethrin] had an Euclidean distance of 0.816.
The compound `CC[C@H](C)[C@@H]([C@@H](CC(=O)N1CCC[C@H]1[C@H](OC)[C@@H](C)C(=O)N[C@H](C)[C@@H](O)c1ccccc1)OC)N(C)C(=O)[C@@H](NC(=O)[C@@H](NC)C(C)C)C(C)C` [Monomethyl auristatin E (MMAE)] registered an Euclidean distance of 2.93.
The compound `O=c1[nH]c2ccccc2n1CCCN1CCC(n2c(=O)[nH]c3cc(Cl)ccc32)CC1` [Domperidone] yielded an Euclidean distance of 1.14.
As for `Fc1cc(F)c2c(c1)[C@H]1C=CC[C@H]1C(c1cccnc1)N2` (stereo not given in full) [Golgicide A], the figure is 1.04; as for `Nc1ccncc1` [4-Aminopyridine], 0.938.
As for `C[C@@H]1[C@H](O)[C@@H](C)/C=C/C=C/CC/C=C/C=C/C=C/C=C/[C@H](O[C@H]2O[C@@H](C)[C@H](O)[C@@H](N)[C@H]2O)C[C@@H]2O[C@](O)(C[C@@H](O)[C@H](O)CC[C@@H](O)C[C@@H](O)C[C@@H](O)CC(=O)O[C@H]1C)C[C@H](O)[C@H]2C(=O)O` [Nystatin (Fungicidin)], the figure is 0.85; as for `CN1CCN(c2nc3ccccc3nc2Cl)CC1`, 0.897.
Consider `CC(C)(C)[C@]1(O)CC2OC(=O)CC23C(=O)OC2OC(=O)[C@H](O)C231` (stereo not given in full) [Bilobalide], for which the Euclidean distance was 0.78.
